# Screens: PubChem BioAssay, National Center for Advancing Translational Sciences (NCATS)
# TbPYK inhibitor: inhibitors of Trypanosoma brucei pyruvate kinase. Q57TT1. TbPYK enzyme, Kinase-Glo Plus ATP luminescence, 45 min. Potency, µM (series often up to 76.8 µM), inactives show at the highest dose activity, negative = inhibition, hits mostly inhibitors. hit rate 0.12% among 410,000. AID 624173; further: nearly all actives have a fitted effect of over 50% in size
#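 Luminescence from Kinase-Glo Plus, added after a 45-minute room-temperature reaction, served as the end-point read-out. The enzyme and substrate were preincubated with compound before ADP (130 uM final) initiated turnover. Concentration-effect curves came from normalized qHTS data.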
# RE007 growth inh: less growth of the S. pombe RE007 Vpr strain | S. pombe RE007 Vpr strain, BacTiter-Glo ATP luminescence, 24 h | Potency, µM (series often up to 92.2 µM), for the others: top-dose activity change, negative = less growth, usual class: inhibitors | hit rate 0.21% among 360,000; active means well fitted falling curve with a large enough effect; inconclusive means small, poorly fitted or top-dose-only effect; inactive means no such curve, though single readings can be large or run the other way; further: nearly all actives have a fitted effect of over 50% in size
#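 Fission yeast RE007 carrying one integrated HIV-1 vpr copy, seeded at OD 0.01 in PMG+AL medium with 23 nL pinned compound. Grown 24 h at 30 degrees; viability read by BacTiter-Glo luminescence after 5 min.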
# LmPK inhibitor: LmPK (Leishmania mexicana) enzyme inhibition; Q27686; purified LmPK, Kinase-Glo ATP luminescence, 1 h; Potency, µM (highest dose often 57.5 µM), inactives show top-dose activity change, negative = inhibition, hits mostly inhibitors; hit rate 0.37% among 290,000; AID 1721
# Target sequence (Q27686 whole entry, looked up): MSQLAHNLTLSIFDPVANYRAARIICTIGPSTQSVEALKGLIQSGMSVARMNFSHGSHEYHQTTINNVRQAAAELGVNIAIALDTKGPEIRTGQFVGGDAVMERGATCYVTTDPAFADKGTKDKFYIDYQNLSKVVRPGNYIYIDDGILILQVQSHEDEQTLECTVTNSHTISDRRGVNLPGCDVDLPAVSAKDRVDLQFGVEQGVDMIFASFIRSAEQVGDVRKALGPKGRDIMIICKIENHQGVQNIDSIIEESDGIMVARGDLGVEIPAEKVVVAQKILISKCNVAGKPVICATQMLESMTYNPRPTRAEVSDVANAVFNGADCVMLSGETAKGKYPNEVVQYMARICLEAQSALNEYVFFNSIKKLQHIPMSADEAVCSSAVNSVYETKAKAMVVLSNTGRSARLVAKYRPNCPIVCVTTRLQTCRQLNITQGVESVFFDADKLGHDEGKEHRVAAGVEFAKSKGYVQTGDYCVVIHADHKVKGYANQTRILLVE
#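 0.1 nM LmPK, 0.5 mM PEP, 0.1 mM ADP; 50 mM imidazole pH 7.2, 7 mM MgCl2, 50 mM KCl; 1 h RT. Kinase-Glo luminescence readout, normalized to no-enzyme (full inhibition) and uninhibited wells.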
# Sm TGR inh: inhibitors of Schistosoma mansoni thioredoxin glutathione reductase | purified TGR, DTNB reduction, TNB absorbance 405 nm | Q962Y6 | Potency, µM (top dose mostly 114 µM), for inactives: at the top dose activity change, negative = inhibition, usual class: inhibitors | hit rate 3% among 360,000 | AID 485364; further: nearly all actives have a fitted effect of over 60% in size
#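 Kinetic colorimetric format: TGR-catalysed, NADPH-driven DTNB reduction monitored via TNB absorbance. Enzyme dispensed at 20 nM; compound exposure 15 min at room temperature before reaction start.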
# * = called active by the depositor; ? = inconclusive; . = no result given; [ ] = remark or other dose. Most compounds without a hit are left out; they make up all but 3% or so of the library. Unless noted, the call rests on the fitted dose curve; in most records, active means well fitted curve in the direction sought with a large enough effect; inconclusive means small, poorly fitted or top-dose-only effect, or another doubt; inactive means no such curve, though single readings can be large; an effect the other way counts as inactive or inconclusive. On the % scale 0 is the no-effect control and ±100 the full control effect; potency means the concentration at half of the fitted maximal effect.
SMILES,TbPYK inhibitor,RE007 growth inh,LmPK inhibitor,Sm TGR inh
CCC=CC[C@H]1C(=O)CC[C@@H]1CC(=O)OC,-0.6%,.,.,.
O=S(=O)(c1cccnc1)N1CCn2cccc2C1c1ccccc1F (configuration not stated),0.2%,1.1%,.,31.6µM*
N/C(=N\OC(=O)c1ccco1)c1ccccn1,?,-7.2%,12.6µM*,.
CCOc1ccc(NC(=O)CN2CCN(CC(=O)c3ccc(OC)c(OC)c3)CC2)cc1,-9.2%,-6.1%,-1.7%,31.6µM*
COCCNC(=O)c1c(N)n(Cc2ccco2)c2nc3ccccc3nc12,-13.6%,3.4%,1.9%,39.8µM*
O=C(/C=C/c1ccco1)OCc1nnc(-c2ccc(Cl)cc2)o1,7.4%,-0.8%,22.4%,11.2µM*
COc1ccc(OC)c(S(=O)(=O)Nc2cccc3c(O)cccc23)c1,-7.0%,-18.7%,.,.
O=C1OCC/C1=C\NCCCCCCCCN/C=C1\CCOC1=O,-4.8%,-7.1%,.,.
CCc1ccc(CNC(=O)Cn2nc(C)n3c(cc4cc(C)ccc43)c2=O)cc1,-5.1%,.,.,0.6%
Cc1ccc(C(=O)O/N=C(\N)c2ccccn2)c(Cl)c1,14.1µM*,12.6µM*,?,-12.4%
CC1=NN(c2ccccc2)C(=O)/C1=C/C=C/c1ccc(N(C)C)cc1,?,-5.7%,14.1µM*,6.3%
CCN(CC)CCn1c2c(c(SCC(=O)Nc3cccc(C(F)(F)F)c3)nc1=O)CCC2,7.0%,.,.,-0.4%
COC(=O)C1=C(C(=O)OC)[C@@H]2N(C)c3ccccc3[C@@]23C[C@@H](C(=O)OC)N(S(=O)(=O)c2ccc(C(F)(F)F)cc2)C3=N1,.,.,5.0%[11.5 µM],.
Cc1ccc(/C=C/C(=O)OCn2nnc3ccccc3c2=O)o1,-2.8%,46.1%,3.1%,0.2%
CCOc1ccc(NC(=O)CN2CCN(CC(=O)Nc3ccc(C(N)=O)cc3)CC2)cc1,2.4%,-5.0%,-6.9%,?
COc1ccc(Cn2c(C)nc([N+](=O)[O-])c2SCC(=O)O)cc1[N+](=O)[O-],3.8%,13.8%,6.4%,35.5µM*
COc1ccc(NC(=O)C2CCN(S(=O)(=O)c3ccc4[nH]c(=O)ccc4c3)CC2)c(OC)c1,-0.8%,.,.,6.4%
COc1ccc2ccc(O)c(CN3CC=C(c4ccccc4)CC3)c2c1,1.6%,-22.4%,0.5%,8.91µM*
CCCCC1=CC2=CC(=O)C(C)(OC(=O)CCc3ccccc3)C(=O)C2=CO1 (configuration not stated),-21.8%,6.0%,-6.8%,44.7µM*
CCN1C(=O)[C@H]2[C@@H](c3ccc(-c4ccc(F)cc4)c(OC)c3)N3CCC[C@@]3(C(=O)OC)[C@H]2C1=O,-4.1%,4.5%,.,?
COCCNC(=O)C1(C)CCCN(CCSc2ccccc2)C1 (configuration not stated),0.1%,-11.2%[18.4 µM],.,.
CCSc1ccc([C@@H]2[C@@H]3C(=O)N(CC)C(=O)[C@@H]3[C@]3(C(=O)OC)CCCN23)cc1,-1.2%,5.3%,.,35.5µM*
CC1CCN(C(=O)COC(=O)/C=C/c2ccc(Br)o2)CC1,-27.3%,-13.7%,.,8.91µM*
COC(=O)c1ccccc1NC(=O)CSc1nc(C)cc(C)n1,-5.6%,5.1%,-14.7%,7.4%
COCCCNC(=O)C(Cc1ccccc1)NS(=O)(=O)c1ccc2c(c1)c(=O)n(C)c(=O)n2C (configuration not stated),3.1%,?,0.4%,0.4%
SMILES,TbPYK inhibitor,RE007 growth inh,LmPK inhibitor,Sm TGR inh
CCOC(=O)c1ccc(Nc2c(-c3ccc(O)c(OC)c3)nc3nc[nH]n23)cc1,-14.8%,.,.,31.6µM*
CO/N=C(/C(=O)N[C@@H]1C(=O)N2C(C(=O)O)=C(CSc3cnns3)CS[C@H]12)c1csc(N)n1,-2.5%,.,.,.
COC/C=C/C1=CC2=CC(=O)C(C)(OC(=O)c3cnc4ccccc4n3)C(=O)C2=CN1Cc1ccc(OC)cc1 (configuration not stated),2.1%,1.1%,-4.9%[11.5 µM],15.8µM*
CC1(C(=O)NS(=O)(=O)c2ccccc2C(F)(F)F)CCN1C(=O)CCc1cccs1 (configuration not stated),1.4%,9.6%,.,.
S=c1[nH]nc(Cc2ccccc2)n1-c1ccc(Cl)cc1,2.82µM*,1.3%,-16.3%,4.7%
Cc1cccc(NC(=O)C2C3C=CC(O3)C2C(=O)O)c1 (configuration not stated),.,.,2.0%,11.2µM*
C[C@H](CO)N1C[C@H](C)[C@@H](CN(C)S(=O)(=O)c2ccccc2)Oc2ccc(NS(=O)(=O)c3cccs3)cc2C1=O,-8.1%,7.1%,.,.
CC(=O)c1cccc(NC(=O)c2noc3c2CC(C)CC3)c1 (configuration not stated),-3.0%,.,.,0.0%
COC(=O)c1c(N2C(=O)[C@H]3[C@@H](C2=O)[C@]2(C(=O)Nc4c(C)cc(C)cc42)N2CCC[C@@H]32)sc(C)c1C,-2.2%,-2.1%,6.1%,-19.0%
Cc1ccc(CN(C)C(=O)c2ccc3c(c2)NC(=O)CS3)o1,-19.8%,2.7%,-1.4%,10µM*
CC(C)N(C)C1CCN(S(=O)(=O)c2ccc3[nH]c(=O)ccc3c2)CC1,-5.4%,.,.,50.1µM*
COC(=O)CSc1nc2c(c(-c3ccco3)c1C#N)CCCC2,?,0.0%,-2.9%,3.16µM*
COc1ccc(-c2cc(C(F)(F)F)nc(S(=O)(=O)CCC(=O)N3CCOCC3)n2)cc1,8.8%,-13.6%,1.9%,28.2µM*
COc1ccc(CC(=O)Nc2sc3c(c2C(N)=O)CCCC3)cc1,2.6%,1.4%,1.7%,-14.9%
Fc1ccccc1-c1cc2ncccc2cn1,-10.2%,-6.7%,.,31.6µM*
Cc1[nH]n(-c2ccccc2)c(=O)c1C(c1ccc([N+](=O)[O-])cc1)c1c(C)[nH]n(-c2ccccc2)c1=O,-25.1%,-4.1%,-6.3%,?
COc1ccc(N/C(=C(/C(Cl)=C(Cl)Cl)[N+](=O)[O-])n2nnc3ccccc32)cc1OC,.,.,1.1%,22.4µM*
Cc1nn2c(N3CCCC3)c3c(nc2c1-c1ccccc1)CCC3,-1.5%,-5.6%,3.3%,11.2µM*
CC(C)Oc1ccc(Cc2cnc(=S)[nH]c2N)cc1,-8.7%,-0.2%,0.8%,70.8µM*
Cc1cn2c(=O)cc(COC(=O)c3ccc(NC(=O)COc4ccc(C)c(C)c4)cc3)nc2s1,-6.9%,.,.,0.0%
S=c1[nH]nc(COc2ccc(Cl)cc2)n1-c1ccc(Cl)cc1,?,11.4%,-5.5%,-0.1%
Cn1c(=O)[nH]c(=O)c2c1nc1n2CCN1c1ccccc1,-0.1%,.,.,-6.2%
Cc1ccc(-c2cc(C(F)(F)F)c(C#N)c(=O)[nH]2)cc1,6.8%,-8.5%,-1.1%,-2.7%
COC(=O)c1ccc(NC(=O)CCS(=O)(=O)c2ccc(Br)s2)cc1,-1.0%,30.8%,3.7%,-29.2%
COc1ccc(S(=O)(=O)N2CCN(S(=O)(=O)c3ccc(OC)cc3)CC2)cc1,.,.,.,-9.4%
O=C(O)c1cc(N/N=C/C(Cl)=C/c2ccccc2)ccc1Cl,-4.8%,-8.7%,4.2%,35.5µM*
CCCOc1cccc(C(=O)N(Cc2cc(OC)c(OC)c(OC)c2)C2CCS(=O)(=O)C2)c1 (configuration not stated),1.8%,.,.,1.7%
COc1ccc(C(=O)OCC(=O)Nc2ccccc2)cc1[N+](=O)[O-],3.1%,-6.7%,0.0%,7.5%
